About 7,900 targets were measured; listed, in parts, are those with a hit and a random draw of the rest. About 0.6% of all pairs of compound and target were hits. Values without a mark were called inactive.
Assays:
Experiment in all cases: log2 fold change, soluble protein after heating vs DMSO (PISA); higher = thermal stabilisation; K562 cells, 10 uM, 30 min; active = over 0.2 and 3.5 SD of the protein, either way, in both replicates (recomputed)
[1] = compound: CC1=C(C=C(C=C1)NC(=O)C2=CC(=CC=C2)C(C)(C)C#N)NC3=CC4=C(C=C3)N=CN(C4=O)C
Procedure, shortened: (§1)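 Quantification of soluble protein used TMTpro 16plex LC-MS/MS, with channel sums equalised. Samples were the supernatant after 21,000xg for 90 min of pooled aliquots from K562 cells (2×10^6 cells/mL) treated with 10 μM compound for 30 min, heated for 3 min over 48°C-58°C, and extracted in PBS with 0.5% NP-40 at 4°C. Values, from duplicates, describe thermal stability against control samples on a log2 fold-change scale.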

[2] = compound: CC1=C(C=C(C=C1)NC(=O)C2=CC(=CC=C2)N(C)C)NC(=O)C3=CC=C(C=C3)O
Procedure, shortened: as §1

[3] = compound: CC1=CC=C(C=C1)SC2=C3C=C(SC3=CN=C2)C(=O)N
Procedure, shortened: as §1

[4] = compound: CC1=NC(=CC=C1)C2=C(N=C(N2)C(C)(C)C)C3=CC4=NC=CN=C4C=C3
Procedure, shortened: as §1

[5] = compound: CCCCN(Cc1ccc(C(=O)NO)cc1)C(=O)Nc1ccccc1 [Nexturastat A]
Procedure, shortened: as §1

[6] = compound: CCCS(=O)(=O)Nc1ccc(F)c(C(=O)c2c[nH]c3ncc(-c4ccc(Cl)cc4)cc23)c1F [vemurafenib]
Procedure, shortened: as §1

[7] = compound: CCCS(=O)(=O)Nc1ccc(F)c(C(=O)c2c[nH]c3ncc(Cl)cc23)c1F
Procedure, shortened: as §1

[8] = compound: CCCc1cc(C)[nH]c(=O)c1CNC(=O)c1cc(-c2ccnc(N3CCN(C)CC3)c2)cc2c1cnn2C(C)C
Procedure, shortened: as §1

[9] = compound: CCN(CC)Cc1ccc2cc(COC(=O)Nc3ccc(C(=O)NO)cc3)ccc2c1 [givinostat]
Procedure, shortened: as §1

[10] = compound: CCN(CCCOc1ccc2c(Nc3cc(CC(=O)Nc4cccc(F)c4)[nH]n3)ncnc2c1)CCOP(=O)(O)O [barasertib]
Procedure, shortened: as §1

[11] = compound: CC[C@@H]1C(=O)N(C)c2cnc(Nc3ccc(C(=O)NC4CCN(C)CC4)cc3OC)nc2N1C1CCCC1
Procedure, shortened: as §1

[12] = compound: CC[C@@H]1C(=O)N(C)c2cnc(Nc3ccc(C(=O)N[C@H]4CC[C@H](N5CCN(CC6CC6)CC5)CC4)cc3OC)nc2N1C(C)C [volasertib]
Procedure, shortened: as §1

[13] = compound: CC[C@H](C)N1C=C(C2=C(C=C(C=C21)C3=CN=C(C=C3)N4CCNCC4)C(=O)NCC5=C(C=C(NC5=O)C)C)C
Procedure, shortened: as §1

[14] = compound: CC[C@H](C)[C@@H](C(=O)N[C@@H]([C@@H](C)O)C(=O)N[C@@H](CC(C)C)C(=O)[C@]1(CO1)C)NC(=O)[C@H]([C@@H](C)CC)N(C)C(=O)C [epoxomicin]
Procedure, shortened: as §1

[15] = compound: CCn1c(C(=O)N(C2CC2)C2CC2)cc2c3c(ncn3C)c(Nc3cc(C)n(C)n3)nc21
Procedure, shortened: as §1

[16] = compound: CCn1cc(-c2ccnc3[nH]c(-c4cccc(CN(C)C)c4)cc23)c(-c2ccc(NC(=O)N(C)C)cc2)n1
Procedure, shortened: as §1

[17] = compound: CN(C)CC(=O)Nc1ccc2[nH]c(=O)c3ccccc3c2c1
Procedure, shortened: as §1

[18] = compound: CN(CCOC1=CC=C(C=C1)C[C@H]2C(=O)NC(=O)S2)C3=CC=CC=N3 (racemic) [rosiglitazone]
Procedure, shortened: as §1

[19] = compound: CN1C2=C(C3=C1C(=O)N(N=C3)CC4=CC(=CC=C4)N)SC(=C2)S(=O)C
Procedure, shortened: as §1

[20] = compound: CN1CCC(CNc2ccc3ncc(-c4cccc(OC(F)(F)F)c4)n3n2)CC1
Procedure, shortened: as §1

UniProt O00124, sequence (O00124 whole entry, looked up): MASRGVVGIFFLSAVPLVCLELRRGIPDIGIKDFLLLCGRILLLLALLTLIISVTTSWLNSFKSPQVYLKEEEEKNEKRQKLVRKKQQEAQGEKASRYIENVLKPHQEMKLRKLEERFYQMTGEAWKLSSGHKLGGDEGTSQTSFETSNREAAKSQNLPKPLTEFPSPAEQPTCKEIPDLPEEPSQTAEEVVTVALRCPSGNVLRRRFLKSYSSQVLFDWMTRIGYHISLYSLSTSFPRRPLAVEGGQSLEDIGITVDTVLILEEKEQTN
UniProt Q92973, sequence (Q92973 whole entry, looked up): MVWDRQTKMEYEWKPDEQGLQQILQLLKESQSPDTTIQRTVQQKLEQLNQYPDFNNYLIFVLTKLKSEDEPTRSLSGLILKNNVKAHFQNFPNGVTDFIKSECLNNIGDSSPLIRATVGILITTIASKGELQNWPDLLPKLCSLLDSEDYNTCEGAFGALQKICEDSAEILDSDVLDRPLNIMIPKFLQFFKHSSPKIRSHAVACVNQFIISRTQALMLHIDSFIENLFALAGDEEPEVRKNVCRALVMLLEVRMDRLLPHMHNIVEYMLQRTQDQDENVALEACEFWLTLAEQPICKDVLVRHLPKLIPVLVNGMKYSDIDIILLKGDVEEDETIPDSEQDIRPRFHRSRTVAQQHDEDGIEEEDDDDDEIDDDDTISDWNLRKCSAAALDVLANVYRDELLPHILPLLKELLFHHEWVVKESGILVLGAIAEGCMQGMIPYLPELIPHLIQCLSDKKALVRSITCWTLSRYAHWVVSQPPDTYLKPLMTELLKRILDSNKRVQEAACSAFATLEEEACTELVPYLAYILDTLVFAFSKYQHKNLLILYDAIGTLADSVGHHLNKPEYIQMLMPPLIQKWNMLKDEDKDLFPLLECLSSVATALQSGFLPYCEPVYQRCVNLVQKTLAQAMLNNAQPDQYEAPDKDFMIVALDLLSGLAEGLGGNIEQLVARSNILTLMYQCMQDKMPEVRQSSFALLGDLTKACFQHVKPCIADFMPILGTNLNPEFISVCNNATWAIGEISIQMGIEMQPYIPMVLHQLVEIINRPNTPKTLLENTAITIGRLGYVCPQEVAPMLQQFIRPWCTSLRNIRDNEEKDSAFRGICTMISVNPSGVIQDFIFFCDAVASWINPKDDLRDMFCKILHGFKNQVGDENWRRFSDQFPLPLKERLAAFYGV
UniProt Q6NXR4, sequence (Q6NXR4 whole entry, looked up): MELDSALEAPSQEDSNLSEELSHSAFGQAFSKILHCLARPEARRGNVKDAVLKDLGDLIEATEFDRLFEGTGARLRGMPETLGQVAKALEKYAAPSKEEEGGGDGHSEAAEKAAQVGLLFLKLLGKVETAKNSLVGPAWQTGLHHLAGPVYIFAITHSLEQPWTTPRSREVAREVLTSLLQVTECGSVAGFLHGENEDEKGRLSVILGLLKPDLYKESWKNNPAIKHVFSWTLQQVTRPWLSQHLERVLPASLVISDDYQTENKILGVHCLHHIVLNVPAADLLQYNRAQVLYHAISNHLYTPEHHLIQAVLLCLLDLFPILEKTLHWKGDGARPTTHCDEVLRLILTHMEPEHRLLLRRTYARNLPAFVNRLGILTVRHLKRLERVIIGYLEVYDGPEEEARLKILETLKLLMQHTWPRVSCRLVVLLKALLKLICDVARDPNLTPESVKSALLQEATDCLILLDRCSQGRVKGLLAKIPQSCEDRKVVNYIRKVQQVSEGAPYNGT
UniProt Q96K49, sequence (Q96K49 whole entry, looked up): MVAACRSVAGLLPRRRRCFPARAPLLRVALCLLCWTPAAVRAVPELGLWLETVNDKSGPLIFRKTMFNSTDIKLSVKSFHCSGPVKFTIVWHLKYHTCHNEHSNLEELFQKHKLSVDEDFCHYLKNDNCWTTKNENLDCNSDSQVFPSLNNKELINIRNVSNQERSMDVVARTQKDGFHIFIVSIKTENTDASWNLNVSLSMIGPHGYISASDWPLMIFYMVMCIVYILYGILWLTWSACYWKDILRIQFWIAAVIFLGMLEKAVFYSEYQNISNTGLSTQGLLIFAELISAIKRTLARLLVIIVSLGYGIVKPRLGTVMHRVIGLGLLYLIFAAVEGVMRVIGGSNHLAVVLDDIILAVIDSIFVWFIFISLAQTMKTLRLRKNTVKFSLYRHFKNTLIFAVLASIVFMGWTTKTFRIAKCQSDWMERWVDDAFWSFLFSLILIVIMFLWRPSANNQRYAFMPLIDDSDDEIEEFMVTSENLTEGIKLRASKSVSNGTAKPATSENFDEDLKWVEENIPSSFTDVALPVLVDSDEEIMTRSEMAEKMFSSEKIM
UniProt Q15906, sequence (Q15906 whole entry, looked up): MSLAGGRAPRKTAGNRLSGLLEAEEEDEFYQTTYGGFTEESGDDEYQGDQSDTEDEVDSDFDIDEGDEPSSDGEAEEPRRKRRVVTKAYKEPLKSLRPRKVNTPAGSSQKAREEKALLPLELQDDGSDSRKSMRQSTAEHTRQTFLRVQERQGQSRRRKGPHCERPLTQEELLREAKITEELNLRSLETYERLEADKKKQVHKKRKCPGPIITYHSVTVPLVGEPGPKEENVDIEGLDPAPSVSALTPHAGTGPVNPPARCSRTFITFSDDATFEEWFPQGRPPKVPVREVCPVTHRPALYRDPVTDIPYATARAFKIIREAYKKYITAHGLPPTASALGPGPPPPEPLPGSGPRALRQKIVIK
UniProt Q9Y5K5, sequence (Q9Y5K5 whole entry, looked up): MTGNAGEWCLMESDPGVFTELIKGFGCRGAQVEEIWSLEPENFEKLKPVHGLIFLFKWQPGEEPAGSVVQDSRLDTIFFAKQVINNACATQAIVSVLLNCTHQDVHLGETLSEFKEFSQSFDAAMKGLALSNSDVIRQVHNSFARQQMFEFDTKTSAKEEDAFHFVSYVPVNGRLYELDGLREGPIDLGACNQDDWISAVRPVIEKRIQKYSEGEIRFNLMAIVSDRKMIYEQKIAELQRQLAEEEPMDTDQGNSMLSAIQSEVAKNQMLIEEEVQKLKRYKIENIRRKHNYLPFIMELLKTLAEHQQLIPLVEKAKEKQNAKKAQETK
UniProt P49815, sequence (P49815 whole entry, looked up): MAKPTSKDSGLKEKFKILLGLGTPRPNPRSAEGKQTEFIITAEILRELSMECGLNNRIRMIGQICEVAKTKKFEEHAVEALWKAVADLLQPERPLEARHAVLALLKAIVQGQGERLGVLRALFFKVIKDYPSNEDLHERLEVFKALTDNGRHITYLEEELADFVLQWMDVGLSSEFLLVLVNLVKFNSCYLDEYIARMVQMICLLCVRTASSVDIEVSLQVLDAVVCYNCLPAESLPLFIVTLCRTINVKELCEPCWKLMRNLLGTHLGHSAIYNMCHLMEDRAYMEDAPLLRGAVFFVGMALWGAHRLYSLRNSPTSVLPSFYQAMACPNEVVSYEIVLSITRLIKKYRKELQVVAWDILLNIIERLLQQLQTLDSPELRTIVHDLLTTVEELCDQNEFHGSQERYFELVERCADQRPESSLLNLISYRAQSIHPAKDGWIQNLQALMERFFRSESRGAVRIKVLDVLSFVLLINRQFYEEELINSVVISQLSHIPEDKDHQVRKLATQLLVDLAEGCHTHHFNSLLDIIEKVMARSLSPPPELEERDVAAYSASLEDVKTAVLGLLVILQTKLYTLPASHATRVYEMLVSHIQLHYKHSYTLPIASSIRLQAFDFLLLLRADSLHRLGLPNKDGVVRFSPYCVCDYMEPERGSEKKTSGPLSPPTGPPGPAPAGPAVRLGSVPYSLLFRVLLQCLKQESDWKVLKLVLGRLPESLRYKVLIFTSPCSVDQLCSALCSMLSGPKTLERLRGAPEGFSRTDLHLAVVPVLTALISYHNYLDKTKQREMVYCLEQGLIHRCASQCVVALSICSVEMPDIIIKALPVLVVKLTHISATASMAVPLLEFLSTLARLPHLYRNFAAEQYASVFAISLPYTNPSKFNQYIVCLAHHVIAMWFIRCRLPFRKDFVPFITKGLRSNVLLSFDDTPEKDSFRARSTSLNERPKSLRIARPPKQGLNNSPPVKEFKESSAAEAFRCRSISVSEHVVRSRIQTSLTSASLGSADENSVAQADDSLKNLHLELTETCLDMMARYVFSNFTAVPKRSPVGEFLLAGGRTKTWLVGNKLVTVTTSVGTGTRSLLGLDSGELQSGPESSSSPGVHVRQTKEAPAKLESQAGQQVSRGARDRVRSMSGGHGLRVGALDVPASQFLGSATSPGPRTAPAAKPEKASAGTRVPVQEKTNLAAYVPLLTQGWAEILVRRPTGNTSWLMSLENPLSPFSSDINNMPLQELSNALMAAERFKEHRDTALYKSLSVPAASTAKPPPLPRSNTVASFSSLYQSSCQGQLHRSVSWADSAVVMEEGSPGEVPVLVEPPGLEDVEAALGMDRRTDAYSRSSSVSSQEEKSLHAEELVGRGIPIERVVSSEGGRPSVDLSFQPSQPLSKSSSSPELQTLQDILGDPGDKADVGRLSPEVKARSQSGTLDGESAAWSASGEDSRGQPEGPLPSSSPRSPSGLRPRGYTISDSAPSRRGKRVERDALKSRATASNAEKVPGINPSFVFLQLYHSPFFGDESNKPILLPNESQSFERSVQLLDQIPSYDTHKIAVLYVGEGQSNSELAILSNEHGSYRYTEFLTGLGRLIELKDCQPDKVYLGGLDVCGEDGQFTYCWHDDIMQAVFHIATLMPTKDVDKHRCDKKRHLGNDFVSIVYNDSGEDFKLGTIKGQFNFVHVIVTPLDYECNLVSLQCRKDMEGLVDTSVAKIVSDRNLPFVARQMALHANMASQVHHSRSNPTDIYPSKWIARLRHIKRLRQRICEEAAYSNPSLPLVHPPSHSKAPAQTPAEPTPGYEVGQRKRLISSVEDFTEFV
UniProt Q7Z7N9, sequence (Q7Z7N9 whole entry, looked up): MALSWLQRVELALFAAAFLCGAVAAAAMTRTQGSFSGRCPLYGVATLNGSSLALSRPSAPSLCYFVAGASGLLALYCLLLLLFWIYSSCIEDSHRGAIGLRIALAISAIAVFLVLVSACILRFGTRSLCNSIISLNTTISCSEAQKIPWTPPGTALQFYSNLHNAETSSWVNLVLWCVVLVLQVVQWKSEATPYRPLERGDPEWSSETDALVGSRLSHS

| Target | log2 fold change [1] | log2 fold change [2] | log2 fold change [3] | log2 fold change [4] | log2 fold change [5] | log2 fold change [6] | log2 fold change [7] | log2 fold change [8] | log2 fold change [9] | log2 fold change [10] | log2 fold change [11] | log2 fold change [12] | log2 fold change [13] | log2 fold change [14] | log2 fold change [15] | log2 fold change [16] | log2 fold change [17] | log2 fold change [18] | log2 fold change [19] | log2 fold change [20] |
| --- | --- | --- | --- | --- | --- | --- | --- | --- | --- | --- | --- | --- | --- | --- | --- | --- | --- | --- | --- | --- |
| TNPO1 (UniProt Q92973) | 0.041 | 0 | 0.037 | 0 | -0.017 | 0.015 | 0.064 | -0.009 | 0.015 | -0.005 | -0.182 | -0.379 (active) | 0.046 | -0.016 | 0.021 | -0.025 | 0.018 | 0.012 | -0.019 | -0.055 |
| UHRF1BP1L (UniProt A0JNW5) | -0.079 | -0.031 | -0.038 | -0.032 | -0.054 | -0.039 | -0.033 | 0.027 | -0.033 | 0 | 0.165 | 0.034 | -0.009 | -0.022 | -0.018 | -0.086 | 0.02 | 0.028 | -0.079 | 0.1 |
| TMEM179B (UniProt Q7Z7N9) | -0.233 | -0.003 | 0.011 | 0.027 | 0.378 | – | 0.053 | -0.021 | -0.118 | 0.045 | 0.05 | 0.052 | 0.029 | -0.44 (active) | 0.026 | 0.039 | – | -0.027 | – | -0.128 |
| TMEM87B (UniProt Q96K49) | -0.018 | -0.013 | 0.112 | -0.008 | -0.059 | -0.048 | -0.028 | 0.008 | -0.063 | 0.048 | -0.088 | -0.148 | 0.092 | 0.018 | 0.002 | -0.103 | -0.016 | 0 | -0.143 | -0.436 (active) |
| VKORC1 (UniProt Q9BQB6) | 0.064 | -0.04 | 0.001 | -0.325 (active) | – | -0.023 | 0.117 | -0.017 | -0.006 | 0.048 | -0.006 | -0.079 | -0.088 | – | -0.078 | 0.008 | 0.072 | 0.033 | 0.03 | -0.09 |
| TSC2 (UniProt P49815) | -0.09 | 0.004 | -0.076 | -0.139 | 0.173 | – | 0.098 | -0.036 | -0.043 | -0.015 | -0.062 | -0.23 | – | -0.01 | -0.295 | 0.016 | – | -0.052 | – | -0.041 |
| TOP2A isoform 4 (UniProt P11388) | 0.081 | -0.006 | -0.083 | -0.094 | 0.234 | -0.213 | 0.042 | 0.182 | 0.207 | -0.054 | 0.198 | 0.226 | 0.106 | -0.231 | 0.052 | 0.156 | -0.194 | -0.169 | 0.526 | 0.128 |
| UCHL5 isoform 3 (UniProt Q9Y5K5) | -0.09 | -0.145 | 0.048 | -0.213 | 0.07 | -0.02 | 0.243 | 0.047 | 0.056 | 0.048 | -0.008 | -0.617 (active) | 0.126 | 0.293 | 0.107 | – | 0.074 | 0.062 | – | – |
| TTI2 (UniProt Q6NXR4) | 0.021 | -0.039 | 0.024 | 0.023 | 0.113 | 0.047 | 0.06 | -0.018 | 0.135 | -0.028 | -0.173 | -0.414 (active) | 0.021 | 0.085 | -0.016 | – | 0.09 | -0.01 | 0.03 | – |
| UBXN8 (UniProt O00124) | -0.029 | 0.169 | 0.023 | – | 0.334 | 0.089 | -0.024 | – | – | -0.218 | 0.081 | -0.179 | – | 0.073 | – | -0.039 | -0.051 | 0.259 | 0.147 | -0.297 |
| WBP4 (UniProt O75554) | 0.105 | 0.044 | 0.057 | -0.036 | -0.047 | 0.022 | 0.011 | 0 | -0.043 | -0.022 | -0.004 | -0.045 | 0.003 | 0.069 | 0.025 | -0.089 | -0.036 | -0.038 | -0.058 | 0.218 |
| UBLCP1 (UniProt Q8WVY7) | -0.011 | -0.078 | -0.03 | 0.03 | 0.025 | 0.076 | 0.093 | -0.006 | 0.122 | 0.057 | -0.191 | -0.356 (active) | 0.019 | 0.168 | -0.059 | -0.072 | 0.039 | 0.019 | -0.024 | 0.013 |
| VPS72 isoform 2 (UniProt Q15906) | -0.051 | 0.196 | 0.05 | – | -0.17 | 0.025 | -0.028 | -0.042 | -0.014 | 0.001 | -0.261 | 0.135 | -0.072 | -0.107 | 0.101 | – | -0.052 | 0.041 | 0.043 | – |
